Consider 41 compounds from PubChem BioAssay (NCATS).

The target in assay [1] is Glutathione peroxidase 1 (Homo sapiens) (UniProt P07203). Put plainly: Primary qHTS Assay for Inhibitors of Recombinant Selenoprotein Glutathione Peroxidase 1 (GPX1) (AID 1845191). A digest of the protocol:
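GPX1 10 nM, GR 100 nM, GSH 1 mM, NADPH 0.5 mM, CHP 0.5 mM (final). 30-min cpd preincubation, RT. Ex340/Em450 read t=0, t=15 min.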
Background: In qHTS, concentration-response curves come from the screen itself.

For assay [2], the target named is Phospholipid hydroperoxide glutathione peroxidase GPX4 (Homo sapiens) (UniProt P36969). Kind of assay: Primary qHTS Assay for Inhibitors of Recombinant Selenoprotein Glutathione Peroxidase 4 (GPX4) (AID 1845192). The procedure, abridged:
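qHTS, GR-coupled: GPX4 200 nM + cpd 30 min RT → GSH 1 mM, NADPH 0.5 mM, GR 100 nM → CHP 0.5 mM start; fluor 340/450 at t0 and t15 min; no-enzyme wells as control.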

Results filed as inconclusive are left out. A call without a number means that no potency is given here. Values without a mark were called inactive. Calls of active or inactive are those of the source. Calls come from the whole dose curve; as a rule, active = well fitted inhibition curve with a large enough effect; inconclusive = small, poorly fitted or top-dose-only effect; inactive = flat fitted curve, though single readings scatter.
Note: nearly all actives have a fitted effect of over 65% in size.
Potency is the fitted concentration of half-maximal effect.

Chain of Phospholipid hydroperoxide glutathione peroxidase GPX4 (Homo sapiens) (P36969 whole entry, looked up): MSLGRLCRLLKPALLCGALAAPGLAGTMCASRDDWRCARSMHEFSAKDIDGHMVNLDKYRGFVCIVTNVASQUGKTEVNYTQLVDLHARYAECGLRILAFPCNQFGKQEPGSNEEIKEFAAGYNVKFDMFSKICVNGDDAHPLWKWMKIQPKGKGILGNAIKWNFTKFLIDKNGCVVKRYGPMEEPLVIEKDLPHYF
Chain of Glutathione peroxidase 1 (Homo sapiens) (P07203 whole entry, looked up): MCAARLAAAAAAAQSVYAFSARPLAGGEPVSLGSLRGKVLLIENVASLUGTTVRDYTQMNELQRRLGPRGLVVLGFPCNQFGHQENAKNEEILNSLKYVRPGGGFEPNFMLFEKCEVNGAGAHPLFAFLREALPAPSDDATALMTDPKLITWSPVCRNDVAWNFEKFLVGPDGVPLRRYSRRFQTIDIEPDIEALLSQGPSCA

On to `[O-][n+]1cccc(/C(Cl)=N/OC[C@@H](O)CN2CCCCC2)c1`, for which the Potency result in assay [1] and in assay [2] was “inactive” in each case.
As to `O=C(O)[C@@H](O)[C@H](O)[C@H](O)[C@@H](O)C(=O)O`, the Potency entry in assay [1] and in assay [2] was “inactive” in each case.
For the compound `CC(C)(C)CC(=O)OCC(=O)[C@@]1(O)CC[C@H]2[C@@H]3CCC4=CC(=O)C=C[C@]4(C)[C@H]3[C@@H](O)C[C@@]21C`, the Potency result in assay [1] and in assay [2] was “inactive” in each case.
Regarding `NS(=O)(=O)c1cc(C(=O)NN2C[C@H]3[C@H]4CCC(C4)[C@H]3C2)ccc1Cl`, the Potency entry in assay [1] and in assay [2] was “inactive” in each case.
For the compound `CCCCCC(=O)O[C@]1(C(C)=O)CC[C@H]2[C@@H]3CCC4=CC(=O)CC[C@]4(C)[C@H]3CC[C@@]21C`, the Potency entry in assay [1] and in assay [2] was “inactive” in each case.
As to `N#CSCC(=O)O`, the Potency result in assay [1] and in assay [2] was “inactive” in each case.
Take `O=C(O)/C=C(\CC(=O)O)C(=O)O`: the Potency entry in assay [1] and in assay [2] was “inactive” throughout.
As to `C[N+]1(C)CCC(OC(=O)C(O)(c2ccccc2)C2CCCC2)C1` (configuration not stated), the Potency result in assay [1] and in assay [2] was “inactive” each time.
With `CCn1ccc(NS(=O)(=O)c2ccc(N)cc2)nc1=O`, the Potency entry in assay [1] and in assay [2] was “inactive” throughout.
For the compound `O=C(OCC(COC(=O)c1cccnc1)(COC(=O)c1cccnc1)COC(=O)c1cccnc1)c1cccnc1`, the Potency result in assay [1] and in assay [2] was “inactive” each time.
As for `CC(CC(C#N)(c1ccccc1)C(C)C)N(C)C` (configuration not stated), the Potency result in assay [1] and in assay [2] was “inactive” in each case.
For `CC(=O)N(CC(O)CO)c1c(I)c(C(=O)NCCO)c(I)c(C(=O)NCC(O)CO)c1I` (configuration not stated), the Potency entry in assay [1] and in assay [2] was “inactive” throughout.
On to `CCOC(=O)Oc1ccc(CCNC(=O)[C@H](CCSC)NC(C)=O)cc1OC(=O)OCC`, for which the Potency entry in assay [1] and in assay [2] was “inactive” throughout.
As to `CC(C)Cc1ccc(C(C)C(=O)OCc2ccccn2)cc1` (configuration not stated), the Potency entry in assay [1] and in assay [2] was “inactive” in each case.
As to `CN1C(=O)CC(C)(c2ccccc2)C1=O` (configuration not stated), the Potency result in assay [1] and in assay [2] was “inactive” each time.
Take `C[C@H]1NCc2cc(-c3ccc4c(=O)c(C(=O)O)cn(C5CC5)c4c3OC(F)F)ccc21`: the Potency result in assay [1] and in assay [2] was “inactive” each time.
As to `Oc1ccccc1`, the Potency entry in assay [1] and in assay [2] was “inactive” each time.
As to `CN(C)CCN(Cc1ccsc1)c1ccccn1`, the Potency entry in assay [1] and in assay [2] was “inactive” throughout.
Consider `CCCc1ccc(OCC(=O)N2CCN(C(=O)COc3ccc(CCC)cc3OC)CC2)c(OC)c1`, for which the Potency result in assay [1] and in assay [2] was “inactive” in each case.
As for `Cn1cnc2c(NCc3ccccc3)nc(NCCO)nc21`, the Potency result in assay [1] and in assay [2] was “inactive” throughout.
`CCC(CN)=C(c1ccccc1)c1ccccc1`: the Potency entry in assay [1] and in assay [2] was “inactive” throughout.
On to `Cc1ccc(/C=N/n2c(-c3ccccc3)csc2=S)cc1`, for which the Potency result in assay [1] and in assay [2] was “inactive” throughout.
On to `C[N+](C)(CCOc1ccccc1)Cc1cccs1`, for which the Potency entry in assay [1] and in assay [2] was “inactive” throughout.
On to `CC(=O)Nc1c(I)c(NC(C)=O)c(I)c(C(=O)O)c1I`, for which the Potency entry in assay [1] and in assay [2] was “inactive” in each case.
Consider `CC(=O)/C=C/C=C1/C2CCC(C2)C1(C)C` (configuration not stated), for which the Potency result in assay [1] and in assay [2] was “inactive” in each case.
On to `COc1ccc2c(c1)c(CC(=O)OC/C=C(\C)CC/C=C(\C)CCC=C(C)C)c(C)n2C(=O)c1ccc(Cl)cc1`, for which the Potency entry in assay [1] and in assay [2] was “inactive” in each case.
With `CCCC(=O)OCOC(=O)C1=C(C)NC(C)=C(C(=O)OC)C1c1cccc(Cl)c1Cl` (configuration not stated), the Potency result in assay [1] and in assay [2] was “inactive” throughout.
As to `CCCCN(CCN(CCCC)C(=O)N1CCOCC1)C(=O)N1CCOCC1`, the Potency entry in assay [1] and in assay [2] was “inactive” throughout.
As to `COc1c(N2C[C@@H]3CCCN[C@@H]3C2)c(F)cc2c(=O)c(C(=O)O)cn(C3CC3)c12`, the figures for the Potency in assay [1] and in assay [2] were 14.3 µM (active) and 11.2 µM (active), respectively.
Taken in the same sequence, the figures for `CCCCCC[C@@H](CCC)C(=O)O` were “inactive” and “inactive”.
Taken in the same sequence, the figures for `CCN(CC)C(=O)C1CN2CCc3cc(OC)c(OC)cc3C2CC1OC(C)=O` (configuration not stated) were “inactive” and “inactive”.
With `CC[C@@H]([C@H](C)O)n1ncn(-c2ccc(N3CCN(c4ccc(OC[C@@H]5CO[C@@](Cn6cncn6)(c6ccc(F)cc6F)C5)cc4)CC3)cc2)c1=O`, the Potency result in assay [1] and in assay [2] was “inactive” each time.
Consider `C[C@]12CCC(=O)C=C1CC[C@@H]1[C@@H]2[C@@H](O)C[C@@]2(C)[C@H]1CC[C@]2(O)C(=O)COC(=O)CCC(=O)O`, for which the Potency result in assay [1] and in assay [2] was “inactive” throughout.
As to `C/C(=N/NC(=O)c1ccncc1)C(=O)O`, the Potency result in assay [1] and in assay [2] was “inactive” in each case.
Take `CCOc1ccc(NS(=O)(=O)c2ccc(N)cc2)nn1`: the Potency entry in assay [1] and in assay [2] was “inactive” each time.
Consider `CC(C)NCCCC1(C(N)=O)c2ccccc2-c2ccccc21`, for which the Potency result in assay [1] and in assay [2] was “inactive” throughout.
With `CCCCCCCCCCCCCCCCCCNC(=O)OC1CCN(C(=O)OC[C@H](COC(=O)N(Cc2cccc[n+]2CC)C(=O)c2ccccc2OC)OC)CC1`, the Potency result in assay [1] and in assay [2] was “inactive” each time.
Turning to `CCCC(=O)O[C@]1(C(=O)CC)CC[C@H]2[C@@H]3CCC4=CC(=O)CC[C@]4(C)[C@H]3[C@@H](O)C[C@@]21C`, the Potency entry in assay [1] and in assay [2] was “inactive” each time.
As to `CC(=O)OCC[N+](C)(C)C`, the Potency result in assay [1] and in assay [2] was “inactive” in each case.
Turning to `N#Cc1cc(NC(=O)C(=O)O)c(Cl)c(NC(=O)C(=O)O)c1`, the Potency result in assay [1] and in assay [2] was “inactive” throughout.
With `CC(=O)N[C@@H](CCC(N)=O)C(=O)O`, the Potency result in assay [1] and in assay [2] was “inactive” each time.
